According to paper PMC10812921, “Transcriptional Coactivator BOB1 (OBF1, OCA-B) Modulates the Specificity of DNA Recognition by the POU-Domain Factors OCT1 and OCT2 in a Monomeric Configuration”:

Experiments:
POU1 (OCT1 POU domain) = POU1 (OCT1 POU domain) (human, UniProt P14859 260-458); test: EMSA-SELEX-seq; no BOB1; 20 mM Tris-HCl pH 7.6, 140 mM NaCl, 10% glycerol, 0.5 mM EDTA, 0.05% Triton X-100, 0.1 mg/mL BSA, 0.1 mg/mL poly(dI-dC), 5 mM DTT, room temperature, 20 min; high values mean tight binding; conditions: protein: recombinant; dsDNA, one strand shown
POU1 (OCT1 POU domain), sequence (P14859 260-458): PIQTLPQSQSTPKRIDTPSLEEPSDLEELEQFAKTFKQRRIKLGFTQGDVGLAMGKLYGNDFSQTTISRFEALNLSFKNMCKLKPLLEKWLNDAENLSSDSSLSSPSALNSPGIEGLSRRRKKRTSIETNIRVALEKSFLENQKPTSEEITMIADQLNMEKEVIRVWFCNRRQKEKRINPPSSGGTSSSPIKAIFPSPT
Method in brief: (§1)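 A double-stranded random 35-nt library (300 ng, PCR-amplified) was incubated with 30 ng tagged POU-domain protein, with or without 28 ng coactivator protein, in 20 μL Tris–HCl pH 7.6 binding buffer for 20 min at RT. The proteins had been expressed in E. coli BL21, purified under denaturing conditions and renatured. Complex bands from native 6% PAGE were eluted and PCR-amplified over four rounds, then sequenced on Illumina. For binding preference, the percentage of sequenced 8-mers matching a motif pattern was calculated.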

POU2 (OCT2 POU domain) = biological target: T1, POU2 (OCT2 POU domain) (human, UniProt P09086 175-386); test: as above; conditions: protein: recombinant; dsDNA, one strand shown
T1 sequence: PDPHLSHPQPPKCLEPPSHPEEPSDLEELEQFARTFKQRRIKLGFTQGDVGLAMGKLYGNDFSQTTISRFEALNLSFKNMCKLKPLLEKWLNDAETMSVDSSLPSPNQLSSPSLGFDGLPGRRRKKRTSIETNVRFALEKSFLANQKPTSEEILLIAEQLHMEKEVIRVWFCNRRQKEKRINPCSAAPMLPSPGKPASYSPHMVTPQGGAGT
Method in brief: as §1

[1] = biological target: POU1 (OCT1 POU domain);BOB1 (OBF1, OCA-B) (human;human, UniProt P14859;Q16633 260-458;1-256, |); test: EMSA-SELEX-seq; with BOB1 (ternary complex band); 20 mM Tris-HCl pH 7.6, 140 mM NaCl, 10% glycerol, 0.5 mM EDTA, 0.05% Triton X-100, 0.1 mg/mL BSA, 0.1 mg/mL poly(dI-dC), 5 mM DTT, room temperature, 20 min; high values mean tight binding; conditions: protein: recombinant;recombinant; copies: 1;1; dsDNA, one strand shown
Method in brief: as §1

[2] = biological target: T2, POU2 (OCT2 POU domain);BOB1 (OBF1, OCA-B) (human;human, UniProt P09086;Q16633 175-386;1-256, |); test: as above; conditions: protein: recombinant;recombinant; copies: 1;1; dsDNA, one strand shown
T2 sequence 1: T1 sequence
T2 sequence 2: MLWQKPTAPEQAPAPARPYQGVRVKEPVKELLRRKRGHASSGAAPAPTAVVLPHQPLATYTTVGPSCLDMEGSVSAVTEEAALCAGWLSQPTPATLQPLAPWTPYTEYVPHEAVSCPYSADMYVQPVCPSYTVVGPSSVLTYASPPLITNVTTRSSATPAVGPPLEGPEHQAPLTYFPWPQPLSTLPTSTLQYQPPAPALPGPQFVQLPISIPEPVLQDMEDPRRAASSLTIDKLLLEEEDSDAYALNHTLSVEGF
Method in brief: as §1

Sequence | binding signal (POU1 (OCT1 POU domain)) | binding signal (POU2 (OCT2 POU domain)) | binding signal [1] | binding signal [2]
ATTAGAAG | 0.0786 % of ANNNNAAN 8-mers | 0.101 % of ANNNNAAN 8-mers | 0.0585 % of ANNNNAAN 8-mers | 0.066 % of ANNNNAAN 8-mers
ATGGGAAG | 0.0652 % of ANNNNAAN 8-mers | 0.0696 % of ANNNNAAN 8-mers | 0.0683 % of ANNNNAAN 8-mers | 0.0735 % of ANNNNAAN 8-mers
AGGCCAAC | 0.0107 % of ANNNNAAN 8-mers | 0.0115 % of ANNNNAAN 8-mers | 0.0113 % of ANNNNAAN 8-mers | 0.0157 % of ANNNNAAN 8-mers
ACTTTAAG | 0.0336 % of ANNNNAAN 8-mers | 0.0299 % of ANNNNAAN 8-mers | 0.0332 % of ANNNNAAN 8-mers | 0.0322 % of ANNNNAAN 8-mers
AAACAAAC | 0.066 % of ANNNNAAN 8-mers | 0.0506 % of ANNNNAAN 8-mers | 0.109 % of ANNNNAAN 8-mers | 0.0512 % of ANNNNAAN 8-mers
AAACGAAC | 0.0328 % of ANNNNAAN 8-mers | 0.0293 % of ANNNNAAN 8-mers | 0.0437 % of ANNNNAAN 8-mers | 0.0355 % of ANNNNAAN 8-mers
ACTTCAAT | 0.0256 % of ANNNNAAN 8-mers | 0.038 % of ANNNNAAN 8-mers | 0.0363 % of ANNNNAAN 8-mers | 0.0446 % of ANNNNAAN 8-mers
ATGTCAAG | 0.0378 % of ANNNNAAN 8-mers | 0.0535 % of ANNNNAAN 8-mers | 0.0406 % of ANNNNAAN 8-mers | 0.052 % of ANNNNAAN 8-mers
AACTCAAT | 0.0378 % of ANNNNAAN 8-mers | 0.0437 % of ANNNNAAN 8-mers | 0.0289 % of ANNNNAAN 8-mers | 0.0314 % of ANNNNAAN 8-mers
ATATAAAC | 0.0637 % of ANNNNAAN 8-mers | 0.0719 % of ANNNNAAN 8-mers | 0.055 % of ANNNNAAN 8-mers | 0.0652 % of ANNNNAAN 8-mers
AGACGAAC | 0.0202 % of ANNNNAAN 8-mers | 0.0236 % of ANNNNAAN 8-mers | 0.0137 % of ANNNNAAN 8-mers | 0.0182 % of ANNNNAAN 8-mers
AATCAAAC | 0.0526 % of ANNNNAAN 8-mers | 0.057 % of ANNNNAAN 8-mers | 0.0765 % of ANNNNAAN 8-mers | 0.0405 % of ANNNNAAN 8-mers
ACCTAAAT | 0.0393 % of ANNNNAAN 8-mers | 0.0489 % of ANNNNAAN 8-mers | 0.0386 % of ANNNNAAN 8-mers | 0.0421 % of ANNNNAAN 8-mers
AGGTAAAT | 0.379 % of ANNNNAAN 8-mers | 0.269 % of ANNNNAAN 8-mers | 0.55 % of ANNNNAAN 8-mers | 0.391 % of ANNNNAAN 8-mers
AGTCCAAC | 0.0114 % of ANNNNAAN 8-mers | 0.0167 % of ANNNNAAN 8-mers | 0.0144 % of ANNNNAAN 8-mers | 0.0248 % of ANNNNAAN 8-mers
ACAAGAAA | 0.0366 % of ANNNNAAN 8-mers | 0.0437 % of ANNNNAAN 8-mers | 0.0386 % of ANNNNAAN 8-mers | 0.0322 % of ANNNNAAN 8-mers

Sequence | binding signal (POU1 (OCT1 POU domain)) | binding signal (POU2 (OCT2 POU domain)) | binding signal [1] | binding signal [2]
AGAAAAAG | 0.0534 % of ANNNNAAN 8-mers | 0.0581 % of ANNNNAAN 8-mers | 0.0468 % of ANNNNAAN 8-mers | 0.0421 % of ANNNNAAN 8-mers
AGAGCAAC | 0.0133 % of ANNNNAAN 8-mers | 0.0115 % of ANNNNAAN 8-mers | 0.0137 % of ANNNNAAN 8-mers | 0.0206 % of ANNNNAAN 8-mers
ATGTCAAA | 0.0744 % of ANNNNAAN 8-mers | 0.0673 % of ANNNNAAN 8-mers | 0.0745 % of ANNNNAAN 8-mers | 0.0652 % of ANNNNAAN 8-mers
ATGAAAAC | 0.0717 % of ANNNNAAN 8-mers | 0.0604 % of ANNNNAAN 8-mers | 0.0956 % of ANNNNAAN 8-mers | 0.0586 % of ANNNNAAN 8-mers
ACTATAAC | 0.0156 % of ANNNNAAN 8-mers | 0.0196 % of ANNNNAAN 8-mers | 0.023 % of ANNNNAAN 8-mers | 0.0239 % of ANNNNAAN 8-mers
ATTGCAAT | 0.0561 % of ANNNNAAN 8-mers | 0.061 % of ANNNNAAN 8-mers | 0.0523 % of ANNNNAAN 8-mers | 0.0479 % of ANNNNAAN 8-mers
AGAAGAAG | 0.029 % of ANNNNAAN 8-mers | 0.0547 % of ANNNNAAN 8-mers | 0.0379 % of ANNNNAAN 8-mers | 0.0454 % of ANNNNAAN 8-mers
AGCCTAAA | 0.0271 % of ANNNNAAN 8-mers | 0.0316 % of ANNNNAAN 8-mers | 0.0191 % of ANNNNAAN 8-mers | 0.0206 % of ANNNNAAN 8-mers
AAGTAAAT | 0.19 % of ANNNNAAN 8-mers | 0.146 % of ANNNNAAN 8-mers | 0.227 % of ANNNNAAN 8-mers | 0.147 % of ANNNNAAN 8-mers
AAGATAAT | 0.138 % of ANNNNAAN 8-mers | 0.203 % of ANNNNAAN 8-mers | 0.0819 % of ANNNNAAN 8-mers | 0.129 % of ANNNNAAN 8-mers
ATTACAAT | 0.195 % of ANNNNAAN 8-mers | 0.26 % of ANNNNAAN 8-mers | 0.0847 % of ANNNNAAN 8-mers | 0.0966 % of ANNNNAAN 8-mers
ACGTAAAA | 0.0648 % of ANNNNAAN 8-mers | 0.0529 % of ANNNNAAN 8-mers | 0.0823 % of ANNNNAAN 8-mers | 0.0537 % of ANNNNAAN 8-mers
ATGGTAAT | 1.27 % of ANNNNAAN 8-mers | 1.28 % of ANNNNAAN 8-mers | 0.202 % of ANNNNAAN 8-mers | 0.219 % of ANNNNAAN 8-mers
AATCTAAC | 0.0328 % of ANNNNAAN 8-mers | 0.0339 % of ANNNNAAN 8-mers | 0.0316 % of ANNNNAAN 8-mers | 0.0272 % of ANNNNAAN 8-mers
AATGCAAT | 0.0862 % of ANNNNAAN 8-mers | 0.0949 % of ANNNNAAN 8-mers | 0.089 % of ANNNNAAN 8-mers | 0.0916 % of ANNNNAAN 8-mers
